Data from PubChem BioAssay (NCATS).
Results filed as inconclusive are left out. Where a call stands in place of a potency, no number is given. Calls of active or inactive are those of the source. The call rests on the fitted dose curve; in most records, active means well fitted inhibition curve with a large enough effect; inconclusive means small, poorly fitted or top-dose-only effect; inactive means no such curve, though single readings can be large or run the other way.

assay: S16 Schwann cell PMP22 intronic element firefly luciferase assay (AID 624032); conditions: S16 rat Schwann cells, PMP22 element FLuc, 24 h; series mostly up to 57.5 µM; further: nearly all actives have a fitted effect of over 30% in size
Description: Charcot-Marie-Tooth-Association [CMTA]
National Center for Advancing Translational Sciences [NCATS]
Charcot-Marie-Tooth (CMT) disease was first characterized by Jean-Martin Charcot and Pierre Marie in France and, independently, by Howard Henry Tooth in England in 1886. CMT is one of the most common inherited neurological diseases, affecting approximately 1 in 2,500 Americans. […] The most prevalent type of CMT is known as CMT1A and caused by a duplication of the PMP22 gene which leads to over-expression of this protein. PMP22 is a glycosylated intrinsic membrane protein accounting for 2-5% of the myelin protein content, and its over-expression results in demyelination and subsequently axonal loss.
A pair of cellular transcription-based assays was developed in the S16 rat Schwann cell lines (Hai, M., et al., 2002) stably transfected with orthogonal reporters - firefly luciferase (Fluc) and beta-lactamase (beta-Lac) - whose expression is driven by an intronic regulatory element of the PMP22 gene (Jones, E.A., et al., 2011) to recapitulate endogenous expression of PMP22. The current assay employs Fluc to report on PMP22 expression. A comprehensive library of approved drugs, the NCGC Pharmaceutical Collection (Huang, R., et al., 2011), was screened in the cross-validating platform of the orthogonal reporter assays to identify drug modulators inhibitory towards PMP22 expression.
A set of counter-screens was devised to address non-specific activity of the library. An ATP-dependent CellTiter-Glo assay (developed by Promega Corp) was utilized to control cell viability. In addition, biochemical Fluc enzyme assay was performed to assess direct inhibition of the Fluc enzymatic activity.
Hai, M., Muja, N., DeVries, G.H., Quarles, R.H. and Patel, P.I. Comparative analysis of Schwann cell lines as model systems for myelin gene transcription studies. J Neurosci Res, 2002. 69(4): pp 497-508
Huang, R., Southall, N., Wang, Y., Yasgar A., Shinn P., Jadhav, A. , Nguyen, D.-T. and Austin, C.P., The NCGC pharmaceutical collection: a comprehensive resource of clinically approved drugs enabling repurposing and chemical genomics. Sci Transl Med, 2011. 3(80): p. 80ps16.
S16 Schwann cell PMP22 intronic element firefly luciferase assay
The FLuc-expressing S16 cells were seeded in white solid 1536-well plates at between 500-750 cells/4uL in DMEM medium containing 10% FBS, w/o phenol red. After overnight incubation at 37 degree Celsius/5% C02, 23 nL of compounds or DMSO were delivered to each well using a pin tool, followed by 24h-incubation at 37 degree Celsius/5% C02. Then 4 uL ONE-Glo luminescent substrate mix (Promega) was added to each well. Luminescence was measured on a ViewLux plate reader (Perkin Elmer). The % activity was determined by normalizing to the average readings of PTC124 (a positive control) - treated cells relative to DMSO-treated cells (0% Activity). The concentration-effect curves were then classified based on curve quality (r2), response magnitude and degree of measured activity.
Potency means the concentration at half of the fitted maximal effect.

SMILES	Potency
O=C1NCC2(CCN(CCc3ccccc3)CC2)O1	inactive
CCCCC1C(=O)N(c2ccccc2)N(c2ccccc2)C1=O	inactive
CCN(CC)CCNC(=O)c1ccc(N)cc1	inactive
O=C(O)c1cc(-c2ccccc2)nc2ccccc12	inactive
COCCCCC(=NOCCN)c1ccc(C(F)(F)F)cc1	inactive
CC1=C(/C=C/C(C)=C/C=C/C(C)=C/C(=O)Nc2ccc(O)cc2)C(C)(C)CCC1	4.05 µM (active)
O=C(NCCN1CCOCC1)c1ccc(Cl)cc1	inactive
Cc1cccc(C)c1OCC(C)N (centres undefined)	inactive
CC(=O)CCCCn1c(=O)c2c(ncn2C)n(C)c1=O	inactive
CC(=O)N[C@@H](CS)C(=O)O	inactive
CCCNC(=O)NS(=O)(=O)c1ccc(Cl)cc1	inactive
Cc1cnc(C(=O)O)c[n+]1[O-]	inactive
CC(=O)c1ccc(S(=O)(=O)NC(=O)NC2CCCCC2)cc1	inactive
NCCS	inactive
CCN(CC)C(=O)c1ccc(O)c(OC)c1	inactive
CCN1CCC[C@H]1CNC(=O)c1cc(S(N)(=O)=O)ccc1OC	inactive
COc1cc2ncnc(Nc3ccc(F)c(Cl)c3)c2cc1OCCCN1CCOCC1	36.1 µM (active)

SMILES	Potency
CC1(C)O[C@H]2C[C@@H]3[C@H]4CCC5=CC(=O)C=C[C@]5(C)[C@@]4(F)[C@@H](O)C[C@]3(C)[C@]2(C(=O)CO)O1	inactive
CN(C)CCC(c1ccccc1)c1ccccn1 (centres undefined)	inactive
CCN(CC)CCOC(=O)c1ccc(N)cc1	inactive
O=c1[nH]cnc2c1ncn2[C@H]1CC[C@@H](CO)O1	inactive
C[C@@H](O)[C@H]1C(=O)N2C(C(=O)O)=C(S[C@@H]3CN[C@H](C(=O)N(C)C)C3)[C@H](C)[C@H]12	inactive
O=C(O)CCc1nc(-c2ccccc2)c(-c2ccccc2)o1	inactive
COc1ccccc1N1CCN(CCCNc2cc(=O)n(C)c(=O)n2C)CC1	inactive
CC(C)(C)c1ccc(C(O)CCCN2CCC(C(O)(c3ccccc3)c3ccccc3)CC2)cc1 (centres undefined)	inactive
CCCCCN(C)CCC(O)(P(=O)(O)O)P(=O)(O)O	inactive
CC(C)NCC(O)COc1cccc2[nH]ccc12 (centres undefined)	inactive
CCOC(=O)O[C@]1(C(=O)OCCl)CC[C@@H]2[C@H]3CCC4=CC(=O)C=C[C@]4(C)[C@@H]3[C@@H](O)C[C@@]21C	inactive
O=C1NC(=O)C(c2ccccc2)(c2ccccc2)N1	inactive
NC(N)=Nc1nc(CSCC/C(N)=N/S(N)(=O)=O)cs1	inactive
C[N+](C)(C)CCCCCC[N+](C)(C)C	inactive
CCn1cc(C(=O)O)c(=O)c2ccc(C)nc21	inactive
CC(C)OC(=O)C(C)(C)Oc1ccc(C(=O)c2ccc(Cl)cc2)cc1	inactive
O=C(O)Cc1cccc2ccccc12	inactive
